Most compounds without a hit are left out; they make up all but 4.1% or so of the library.
DAX1 inh-1 – inhibitors of human orphan nuclear receptor DAX1 (NR0B1) | P51843 | HEK293 Gal4-DAX1 luciferase reporter, luminescence | inhibition, % at 6.75 µM | 0.99% of 340,000 active | AID 504766;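 active = inhibition above the mean over all tested compounds plus 3 SD, cut at about 4.2% in these data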;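 note: 0% = DAX1-transfected cells with DMSO and 100% = empty-vector control cells with DMSO; inhibition shows as a rise in luminescence from relieved DAX1 repression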
Target sequence (P51843 207-470 limits assumed): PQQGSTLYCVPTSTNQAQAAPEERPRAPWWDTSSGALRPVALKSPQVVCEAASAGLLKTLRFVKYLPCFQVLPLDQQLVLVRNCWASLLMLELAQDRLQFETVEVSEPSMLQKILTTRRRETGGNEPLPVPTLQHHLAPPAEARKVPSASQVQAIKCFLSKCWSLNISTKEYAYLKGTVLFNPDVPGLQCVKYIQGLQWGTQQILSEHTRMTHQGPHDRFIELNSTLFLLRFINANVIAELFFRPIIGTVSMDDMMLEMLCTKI
hgDAF-12 ag – hgDAF-12 agonism, primary luciferase screen; HEK293 GAL4-hgDAF12 UAS-luciferase reporter, agonist luminescence; normalized to butyrate control; activation, % at 6.8 µM; 1.8% of 370,000 active;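 active = activation above a cutoff set at the mean of all screened compounds plus 3 SD, cut at about 10% in these data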;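 note: 0% = DMSO wells and 100% = sodium butyrate wells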
DAX1 inh-2 – DAX1 (NR0B1) inhibition, primary screen. HEK293T StAR-luciferase reporter, SF-1/DAX-1 repression relief. inhibition, % at 6.8 µM. 1.1% of 370,000 active. AID 652010;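 active = inhibition above the mean over all tested compounds plus 3 SD, cut at about 3.6% in these data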;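 note: 0% = DAX-1 cells with DMSO and 100% = cells lacking DAX-1 with DMSO; higher inhibition means more luminescence from relief of DAX-1 repression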
PolyA inh – blocks polyadenylation in yeast reporter cells | S. cerevisiae SKY197-pL101 polyadenylation reporter, beta-gal luminescence; efflux-impaired pdr1/pdr3 knockout yeast; score 100 = 6 SD above DMSO | activity score, % at 12 µM | 0.02% of 300,000 active | AID 1875;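 active = lowest replicate activity score at least 50, where 100 means six control SD above control mean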;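 note: yeast exposed to compound for 9 h at 30 °C; higher score means more reporter readthrough which indicates perturbed polyadenylation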
hcDAF12 agonist – H. contortus DAF-12 activation, primary screen; AID 652067; 1.4% of 370,000 active; activation, % at 6.8 µM; HEK293 hcDAF-12 lit1-tk-luc reporter, luminescence; 0% DMSO, 100% Δ7-dafachronic acid;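 active = activation above the mean of all tested compounds plus 3 SD, cut at about 5.5% in these data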;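 note: 100% = response to 3 µM Δ7-dafachronic acid high control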
ssDAF-12 act – activates DAF-12 receptor from parasite S. stercoralis | activation, % at 6.8 µM | 1% of 370,000 active | HEK293 ssDAF-12/GRIP1 lit1-tk-luc reporter, luminescence; % of 3 µM dafachronic acid response | AID 652126;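 active = activation above the mean over all tested compounds plus 3 SD, cut at about 0.9% in these data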;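 note: 0% = DMSO-only wells and 100% = 3 µM delta7-dafachronic acid wells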
Numbers without * were called inactive; · = not tested or not shown.

SMILES | DAX1 inh-1 | hgDAF-12 ag | DAX1 inh-2 | PolyA inh | hcDAF12 agonist | ssDAF-12 act
O=C(CSc1nc2ccccc2nc1N1CCOCC1)NCc1ccc(Cl)cc1Cl | · | 2 | -1 | · | 1 | -2
Cc1ccc(CNc2ccc3c(c2)ncn3C(C)(C)C)cc1 | 6.6* | 9 | 4.1* | 4 | 5 | 1
O=C(CNC(=O)c1ccc(Br)cc1)c1ccccc1 | 1 | 13* | 3 | 2 | 4 | 0
COc1ccc(/C=N/NC(=O)c2cccs2)c2ccccc12 | 4 | 11* | 1 | -9 | 3 | 0
Cc1cccc(C(=O)Nc2cccc(OC(=O)c3cccc(C)c3)c2)c1 | 2 | 13* | 1 | -14 | 4 | 0
C[C@@H]1CN([C@@H](C)CO)C(=O)CCCn2cc(nn2)CO[C@H]1CN(C)C(=O)Nc1ccnc(N2CCOCC2)c1 | · | -2 | 0 | · | -1 | -1
CN(Cc1ccccc1)C(=O)c1cccc(NC(=O)Cc2cccc(NC(=O)C3CCN(C(=O)CCc4ccccc4)CC3)c2)c1 | · | 4 | -2 | · | -3 | -1
CC(=O)c1cc(-c2cc3ccccc3o2)c(=O)n2c1CCC2 | · | -1 | 0 | · | 2 | -2
CCOC(=O)C(C)(C)Sc1nc2c(cnn2-c2ccc(F)cc2)c(=O)[nH]1 | 1 | -5 | 0 | -3 | -1 | -1
O=C(NCc1ccc(C(=O)N2CCCC2)cc1)c1cccc(Br)c1 | · | 1 | 0 | · | 1 | -1
COC(=O)CCC(=O)CN | 4.7* | -2 | 1 | 1 | 0 | -1
COc1cc(OC)cc(C(=O)Nc2ccc([N+](=O)[O-])cn2)c1 | -1 | 0 | 0 | 9 | -2 | -1
O=C(COC(=O)c1ccc(Cl)c([N+](=O)[O-])c1)Nc1ccccc1OC(F)F | 4.7* | 1 | 0 | -8 | 2 | -1
CC(=O)c1sc(NC(=O)c2ccccc2)nc1-c1ccccc1 | 4.8* | 12* | 3 | -21 | 2 | 1
CCCCCC1=C(C(=O)OC)C(C(=O)OCC)N(S(=O)(=O)C(F)(F)F)c2ccccc21 (stereo not drawn) | -2 | -2 | -3 | · | -1 | 0
O=C(N/N=C/c1ccc(Br)s1)c1ccco1 | 1 | 8 | 0 | 5 | 1 | -1
CCOc1ccc(C(=O)NCC(=O)OCc2nnc(-c3ccccc3)o2)cc1OCC | 1 | -2 | 4.2* | · | 0 | -1
OCC1OC(n2cnc3c(NCCc4ccccc4)ncnc32)C(O)C1O (stereo not drawn) | 1 | 13* | 2 | -3 | -1 | 0
Cc1onc(-c2ccccc2)c1C(=O)NNC(=O)c1ccccc1 | 0 | 0 | 0 | · | 3 | 1.1*
Nc1c(C(=O)c2ccc(Cl)cc2)oc2ccccc12 | 0 | 12* | 1 | -22 | 5 | 1.8*
Cc1cc(NC(=O)CN2CCN(c3ccccc3O)CC2)no1 | 0 | 0 | 0 | 1 | 0 | 1.1*
Cc1ccc(S(=O)(=O)N2CCN(C(=O)COC(=O)COc3ccc(Cl)cc3)CC2)c(C)c1 | 4.8* | -1 | 0 | · | 0 | -1
O=C(c1ccc([N+](=O)[O-])cc1)N1CCOCC1 | 0 | 0 | 0 | · | -1 | 8.9*
COc1ccc(NC(=O)CCCn2c(=O)oc3ccccc32)cc1Cl | 3 | 7 | 1 | 3 | 6.4* | 1
Clc1ccc(-c2nc3ccc(Cl)cn3c2Cc2ccsc2)cc1 | · | 11* | 3.8* | · | 1 | -1
SMILES | DAX1 inh-1 | hgDAF-12 ag | DAX1 inh-2 | PolyA inh | hcDAF12 agonist | ssDAF-12 act
COCCn1c(SCC(=O)N2CC(=O)Nc3ccccc32)nc2ccccc21 | 2 | 3 | 0 | 23 | 5.8* | 0
Cc1ccc2c(c1)N(CC(=O)NCCc1c[nH]c3ccccc13)C(=O)CO2 | 1 | 1 | -1 | 7 | 2 | 0.9*
O=C(Nc1sc2c(c1C(=O)O)CCCC2)c1cccs1 | 1 | 6 | 2 | 7 | 3 | -1
COc1ccc(C(CNC(=O)C(=O)Nc2ccc3c(c2)OCCO3)N2CCN(C)CC2)cc1 (stereo not drawn) | -1 | 0 | 1 | -16 | 0 | -1
Cc1cc(C)nc(Nc2n[nH]c(-c3ccc(N)cc3)n2)n1 | 1 | 11* | 3 | -2 | 3 | 0
O=S(=O)([N-]c1nc2ccccc2nc1-[n+]1ccccc1)c1ccccc1 | 0 | 0 | 0 | 13 | -2 | -1
Cc1ccc(S(=O)(=O)Nc2ccc(-c3cn4ccc(C)cc4n3)cc2)cc1 | 0 | 4 | 0 | -7 | -1 | -2
Cc1sc2nc(COC(=O)CNC(=O)c3cc(F)ccc3F)[nH]c(=O)c2c1C | · | 0 | -1 | · | 1 | 1
CC1(C)CC(=O)c2cc(OCC(=O)O)ccc2O1 | 0 | 0 | 0 | 5 | 0 | -2
O=C1N(CC[C@@H](O)c2ccccc2)CCC12CCC(c1ccccc1)CC2 (stereo partly drawn) | · | 0 | · | · | -3 | -1
CCCc1nc2ccc(C(=O)OC)cn2c1Cc1ccccc1OC | · | 1 | 4.2* | · | 0 | 0
COCCN1Cc2cccc(C(=O)Nc3ccc(S(=O)(=O)N4CCOCC4)cc3)c2C1=O | 4 | -2 | 0 | · | 2 | -1
COc1cc(/C=N/NC(=O)c2ccc3c(c2)OCCO3)cc(Cl)c1O | 0 | 3 | 0 | 7 | 0 | -1
CCOc1ccc(CCN2C(=O)C(=O)N([C@@H](CC(C)C)CN3CCC[C@@H]3CN3C(=O)C(=O)NC[C@@H]3Cc3ccccc3)C[C@@H]2Cc2ccc(O)cc2)cc1 | 0 | 0 | -1 | · | 0 | -1
CN(C)/C=N/c1cnc(C(=O)c2ccc(Cl)cc2)n1C | 3 | 12* | 3 | -13 | 6.4* | 0
CC(C)C(=O)N1CCN(c2ccc(NC(=O)c3cccs3)cc2)CC1 | 0 | -1 | 0 | -6 | -1 | -1
COc1cccc(NC(=O)NC2CCCCN(Cc3ccccc3C)C2=O)c1 (stereo not drawn) | · | -2 | -3 | · | -4 | -2
CCCc1cc(=O)n2[nH]c(-c3ccc(C)cc3)cc2n1 | 2 | 6 | 4.0* | -7 | 2 | 0
CCOC(=O)C1CCN(C(=O)c2cc3c(=O)n4ccccc4nc3s2)CC1 | 0 | 5 | 2 | -14 | 6.4* | -1
O=C(Cc1nnc(NC(=O)Nc2ccc(F)cc2)s1)Nc1ccccc1 | 1 | -4 | 0 | 9 | -1 | 1.1*
C(=N\Nc1nc(Nc2ccccc2)nc(N2CCOCC2)n1)/c1c[nH]c2ccccc12 | · | -3 | 0 | -2 | 4 | 0
COc1ccc(Cc2c(C)nc(N)nc2Cl)cc1 | 0 | -1 | 0 | 5 | -1 | 1.7*
Cc1c(C(=O)O)cnc2cc(-c3ccc(Cl)cc3)nn12 | 1 | 5 | 0 | -12 | 2 | 1.1*

From PubChem BioAssay
